Measurements reported in PMC4336329 (PLoS ONE, 2015).
The whole screen tested about 310,000 compounds, of which about 14,000 (4.5%) showed an effect of 50% or more. The effect is printed as a negative number. The entries come from a sample that favours strong results as a whole.

These compounds were tested against human ether-à-go-go-related gene (hERG) potassium channel (human, UniProt Q12809) (assay: primary screen, population patch clamp on CHO cells stably expressing hERG; higher = less effect of the substance).
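Note: peak tail current of the secondary pulse compared with the same well before compound.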

Sequence of human ether-à-go-go-related gene (hERG) potassium channel (Q12809 whole entry, looked up): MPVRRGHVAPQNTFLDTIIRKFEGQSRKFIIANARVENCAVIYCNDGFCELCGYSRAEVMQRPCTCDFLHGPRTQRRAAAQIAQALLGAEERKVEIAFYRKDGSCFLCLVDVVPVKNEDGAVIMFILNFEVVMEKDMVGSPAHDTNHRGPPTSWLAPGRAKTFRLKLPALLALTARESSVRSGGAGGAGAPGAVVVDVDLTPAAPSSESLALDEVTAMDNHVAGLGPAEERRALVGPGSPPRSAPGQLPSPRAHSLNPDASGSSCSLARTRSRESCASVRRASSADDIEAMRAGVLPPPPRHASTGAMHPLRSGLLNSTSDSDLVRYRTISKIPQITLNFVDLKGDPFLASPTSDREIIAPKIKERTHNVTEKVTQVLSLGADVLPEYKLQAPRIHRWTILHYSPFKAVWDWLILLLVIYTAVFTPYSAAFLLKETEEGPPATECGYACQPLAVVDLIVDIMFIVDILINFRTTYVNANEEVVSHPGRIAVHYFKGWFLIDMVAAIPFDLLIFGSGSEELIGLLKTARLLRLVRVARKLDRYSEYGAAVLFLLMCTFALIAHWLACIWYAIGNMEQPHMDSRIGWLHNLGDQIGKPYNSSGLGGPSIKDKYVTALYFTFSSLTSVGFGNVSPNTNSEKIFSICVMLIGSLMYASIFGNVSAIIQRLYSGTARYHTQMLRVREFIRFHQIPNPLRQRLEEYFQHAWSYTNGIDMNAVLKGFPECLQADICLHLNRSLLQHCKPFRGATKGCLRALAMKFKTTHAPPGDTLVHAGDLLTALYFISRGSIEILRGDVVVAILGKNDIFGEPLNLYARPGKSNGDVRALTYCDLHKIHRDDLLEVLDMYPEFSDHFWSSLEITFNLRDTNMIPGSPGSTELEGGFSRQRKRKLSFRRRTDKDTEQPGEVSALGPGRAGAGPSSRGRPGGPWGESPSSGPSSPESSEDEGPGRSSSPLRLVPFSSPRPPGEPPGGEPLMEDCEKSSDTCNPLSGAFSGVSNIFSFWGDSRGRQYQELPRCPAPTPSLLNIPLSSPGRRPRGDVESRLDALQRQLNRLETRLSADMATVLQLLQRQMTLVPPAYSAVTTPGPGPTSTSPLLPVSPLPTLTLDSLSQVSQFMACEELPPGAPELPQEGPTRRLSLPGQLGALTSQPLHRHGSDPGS

| SMILES | hERG current change (%, negative = inhibition) at 10uM [%] |
| --- | --- |
| CC(C)(C)c1cc(NC(=O)C2CCCO2)no1 (stereo not shown) | 11.6 |
| CCc1nn(C(C)C(=O)NCCN2CCN(c3cccc(C)c3C)CC2)c(=O)c2cc3occc3n12 (stereo not shown) | -65.3 |
| CCN1CCCC1CNC(=O)C(=O)NCCc1ccc(OC)c(OC)c1 (stereo not shown) | -1.49 |
| CCOC(=O)c1[nH]c(C)c(C(=O)Nc2ccccc2F)c1C | -11.2 |
| CC(Sc1nnc(-c2cccnc2)o1)C(=O)NC1CCCCC1 (stereo not shown) | 14.9 |
| CC1CCN(CCCNC(=O)c2cc3sccc3n2C)CC1 | -57.3 |
| COc1ccc(-c2c[n+]3c(n2-c2c(C)n(C)n(-c4ccccc4)c2=O)CCCCC3)cc1.[Br-] | 4.43 |
| CC(C)C(NC(=O)OCc1ccccc1)C(=O)OCC(=O)N1C(C)CCCC1C (stereo not shown) | 4.95 |
| C/C(=N/N1CCN(Cc2ccccc2)CC1)c1ccc(Br)cc1 | -19.9 |
| CCOC(=O)N1CCN(c2c(NCc3ccccc3OC)c(=O)c2=O)CC1 | 0.238 |
| Cc1ccc(S(=O)(=O)N2CCOCC2)cc1NC(=O)COC(=O)CCC(=O)c1cccs1 | -13.8 |
| O=Cc1cn(-c2ccccc2)nc1-c1ccc2c(c1)OCCO2 | -0.855 |
| CCC(=O)Nc1sc2c(c1C(N)=O)CCN(C(C)=O)C2 | 10.7 |
| CCOC(=O)CNc1c(-c2ccc(O)cc2)nc2ccc(Cl)cn12.Cl | -39.7 |
| COc1ccccc1-n1c(C)nnc1SCC(=O)NCc1ccccc1 | 11.5 |
| CCc1nc(N2CCN(C(=O)c3ccco3)CC2)c2oc3ccccc3c2n1.Cl | -64.8 |
| COCCn1c(SCC(=O)NC2CCCC2)nc2cccnc21 | 17.1 |
| Clc1ccc(Cl)c(OCCCCN2CCCCC2)c1 | -59.2 |
| CCc1cc(Cn2nc(-c3ccccc3)cc2C(=O)NCCOC)on1 | -9.96 |
| Cc1[nH]nc(SCC(=O)N2CCCCCC2)c1[N+](=O)[O-] | 3.4 |
| CCOC(=O)c1cnc2c(CC)cccc2c1NCCCN1CCOCC1 | -35.6 |
| O=C(c1ccccc1)N1CCN(Cc2c[nH]c3ccccc23)CC1 | -16.4 |

| SMILES | hERG current change (%, negative = inhibition) at 10uM [%] |
| --- | --- |
| COc1cc2c(cc1OC)C(COc1ccc([N+](=O)[O-])cc1)N(C(C)=O)CC2 (stereo not shown) | -77.4 |
| CC1Cc2ccccc2N1CC(=O)Nc1ccc(S(N)(=O)=O)cc1 (stereo not shown) | -6.21 |
| N#Cc1cnc(SCC(=O)N2CCCC2)nc1N | 13.1 |
| CC(C)N(C(=O)c1ccc2nc(-c3ccccc3)c(-c3ccccc3)nc2c1)C(C)C | -4.73 |
| CC(CN1CCC(O)CC1)c1ccccc1 (stereo not shown) | 10.6 |
| CCn1c(=O)cc(OCC(=O)O)c2ccccc21 | 10.6 |
| O=C(c1ccc2c3c(cccc13)CC2)C1CCCN(Cc2ccccn2)C1 (stereo not shown) | -42.5 |
| O=S(=O)(NCC(c1cccnc1)N1CCN(c2ccccc2F)CC1)c1cccs1 (stereo not shown) | -60.5 |
| COC(=O)c1cscc1NC(C)=O | 20.7 |
| O=C(NCc1ccc(Cl)cc1Cl)Nc1ccccc1 | 2.75 |
| Cc1cccc(N2CCN(C(=O)c3ccc(Cl)c(S(=O)(=O)NCc4ccco4)c3)CC2)c1C | 4.75 |
| Cc1ccccc1N1CCN(S(=O)(=O)c2ccccc2)CC1 | 0.732 |
| Nc1ncc(CN2CCCC(C(=O)Nc3ccc(-c4ccco4)cc3)C2)cn1 (stereo not shown) | -17.8 |
| Cc1ccc(CNC(=O)C2CCCN(c3cnccn3)C2)cc1 (stereo not shown) | -40 |
| COc1ccc(-n2c(Cc3cccn3C)nnc2SCC(=O)Nc2cc(C)cc(C)c2)cc1 | -52.4 |
| Cc1cc(C)nc(N/N=C/c2c(CO)cnc(C)c2O)n1 | -10.7 |
| Cc1cc(-c2ccc(C)c(S(=O)(=O)NCC3CCN(Cc4cccc(F)c4)CC3)c2)on1 | -39.1 |
| COc1ccccc1CN1CCC(n2nccc2NC(=O)CCc2ccccc2)CC1 | -23.9 |
| O=C(COC(=O)c1cccs1)Nc1cc(S(=O)(=O)N2CCOCC2)ccc1Cl | -35.5 |
| Cc1cc(=O)oc2cc(OC(C)C(=O)NCCCn3ccnc3)ccc12 (stereo not shown) | 9.44 |
| O=C(Nc1ccc(Cl)cc1)N1CCN(Cc2ccc3c(c2)OCO3)CC1 | -27.6 |
| CCS(=O)(=O)N1CCCC(C(=O)NCCN2CCC(Cc3ccccc3)CC2)C1 (stereo not shown) | -59.1 |

| SMILES | hERG current change (%, negative = inhibition) at 10uM [%] |
| --- | --- |
| CN1CCN(C(=O)/C(=C\c2cccs2)NC(=O)c2ccco2)CC1 | -67.4 |
| Cc1ccc(OCC(=O)c2ccc(Cl)s2)c([N+](=O)[O-])n1 | 2.66 |
| CCOC(=O)c1sc(=S)n(-c2cccc(OC)c2)c1N | -7.09 |
| Cc1occc1C(=O)NC1CCCN(Cc2ccc(CC(C)C)cc2)C1 (stereo not shown) | -38 |
| Cc1ccc(C(=O)NCC(=O)OCC(=O)c2c(N)n(C)c(=O)n(C)c2=O)s1 | 9.14 |
| CC1(O)CC(=O)N(c2ccccc2)O1 (stereo not shown) | -1.7 |
| CC(=O)NC1CCN(CC(=O)Nc2cccc([N+](=O)[O-])c2)CC1 | 18.7 |
| Cc1occc1-c1nnc(SCC(=O)N2CCN(c3ccccc3F)CC2)n1C | 4.99 |
| Nc1nc(SCc2ccc(Cl)c(Cl)c2)n[nH]1 | 10.4 |
| N#C/C(=C/c1ccc2c(c1)OCO2)C(=O)Nc1ccc(O)cc1 | -0.516 |
| CCN1CCN(c2ccc(S(=O)(=O)N3CCCCC3)cc2NC(=O)/C=C/c2ccc(OC)c(OC)c2)CC1 | -31.4 |
| Cc1nc(C(C)N(C)Cc2c(C(=O)N3CCCCC3)nc3c(C)cccn23)c(C)s1 (stereo not shown) | -22.7 |
| Clc1ccc(-c2ncc3ccccn23)cc1 | -4.95 |
| CC(=O)Nc1cccc(C(=O)Nc2ccccc2N2CCOCC2)c1 | -0.962 |
| O=c1[nH]c2cc3c(cc2cc1C(c1nnnn1Cc1ccccc1)N1CCN2CCCC2C1)OCCO3 (stereo not shown) | -0.778 |
| COC(=O)c1cc2c(C)nn(-c3ccccc3)c2s1 | 2.91 |
| CCC(C)Sc1cc(-c2nc3ccc(C)cn3c2NCc2ccccc2)ccc1OC.O=C(O)C(F)(F)F (stereo not shown) | -1.12 |
| FC(F)(F)c1cccc(Cc2noc(CN3CCCC(CN4CCCC4)C3)n2)c1 (stereo not shown) | -45.5 |
| CC(C)CN(C(=O)COC(=O)c1ccc2c(c1)NC(=O)CS2)C1CCS(=O)(=O)C1 (stereo not shown) | 13.1 |
| CCOc1ccc(NC(=O)CN2CC(c3ccccc3)CC2=O)cc1 (stereo not shown) | -19.9 |
| CCCCCCC(=O)N/N=C/c1c(O)n(C2CC2)c(=S)[nH]c1=O | -4.67 |
| ONC(=Nc1ccccc1)c1ccccc1Cl | 2.37 |

| SMILES | hERG current change (%, negative = inhibition) at 10uM [%] |
| --- | --- |
| Cl.OC(CNC1CCCC1)COc1ccccc1Br (stereo not shown) | 7.79 |
| CCn1cc(C(=O)NCCCN2CCCC(C)C2)c(=O)c2cc(S(=O)(=O)N3CCOCC3)ccc21 (stereo not shown) | 14.6 |
| CC(=O)Nc1ccc(NC(=O)C(C)OC(=O)C(C)SCC(=O)Nc2ccc(F)cc2)cc1 (stereo not shown) | 12 |
| CN1CCN(C=NC2=NN(c3cccc(C(F)(F)F)c3)CC2)CC1 | -23.9 |
| Cc1ccc(CNC(=O)C2CC(c3cc(C(F)(F)F)cc(C(F)(F)F)c3)=NO2)o1 (stereo not shown) | -12.1 |
| Oc1ccc(C(=S)N2CCN(Cc3ccccc3)CC2)cc1 | -5.46 |
| COc1ccccc1NC(=O)CON=C(N)CC(=O)NC1CCCCC1 | -1.99 |
| CCc1c2c(nc3ccc(OC(=O)N4CCC(N5CCCCC5)CC4)cc13)-c1cc3c(c(=O)n1C2)COC(=O)[C@]3(O)CC.Cl.O | 12.8 |
| O=C(Cn1ncc2c3ccccc3n(Cc3ccccc3F)c2c1=O)NCCN1CCOCC1 | -55.2 |
| CCOC(CNc1cc(C)nc2c(-c3ccccc3OC)c(C)nn12)OCC | 8.64 |
| Cc1ccc(N2CCN(C(=O)C3CCCN(c4ncnc5c4nc4n5CCCCC4)C3)CC2)c(C)c1 (stereo not shown) | -7.35 |
| COC(=O)c1ccc(NC(=O)c2ccc3nc(C)sc3c2)cc1 | 15.8 |
| CN1CCN(c2ccc([N+](=O)[O-])cc2NC(=O)c2ccccc2Cl)CC1 | -71.1 |
| O=C(CN1CCSCC1)N/N=C/c1ccccc1F | 0.735 |
| CC(NC(=O)CCc1nc2cc(S(=O)(=O)N3CCOCC3)ccc2n1C)c1ccc(S(N)(=O)=O)cc1 (stereo not shown) | -57.9 |
| CC(C)(C)NCc1cccn1-c1sc2c(c1C#N)CCCC2 | -13.4 |
| Cc1[nH]c(=O)[nH]c1C(=O)CCCCC(=O)O | -57.7 |
| CCc1ccc(OCC(=O)NNC(=O)C2CCN(c3ncnc4sc(C)c(C)c34)CC2)cc1 | -45.3 |
| CCCCCC1CC(CC(=O)Nc2ccc([N+](=O)[O-])cc2)OC1=O (stereo not shown) | -53.1 |
